# Source: PubChem BioAssay (National Center for Advancing Translational Sciences (NCATS))
# Hits are enriched below; roughly 4.7% of the tested compounds scored in any of these assays.
# GPR32 ag: GPR32 (DRV1) agonism, beta-arrestin recruitment; O75388; CHO-K1 GPR32 beta-arrestin PathHunter luminescence, 90 min; zero percent set by DMSO-only wells; activation, % at 76.9 µM; 2.5% of 48,000 active;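 active = activation of at least 60% and not above a set upper limit, about 1 call in 100 departs from these limits; inconclusive = activation of 40% to 60%, or above that upper limit; inactive = activation under 40%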; note: 0% is about no effect
# Target sequence (O75388 whole entry, looked up): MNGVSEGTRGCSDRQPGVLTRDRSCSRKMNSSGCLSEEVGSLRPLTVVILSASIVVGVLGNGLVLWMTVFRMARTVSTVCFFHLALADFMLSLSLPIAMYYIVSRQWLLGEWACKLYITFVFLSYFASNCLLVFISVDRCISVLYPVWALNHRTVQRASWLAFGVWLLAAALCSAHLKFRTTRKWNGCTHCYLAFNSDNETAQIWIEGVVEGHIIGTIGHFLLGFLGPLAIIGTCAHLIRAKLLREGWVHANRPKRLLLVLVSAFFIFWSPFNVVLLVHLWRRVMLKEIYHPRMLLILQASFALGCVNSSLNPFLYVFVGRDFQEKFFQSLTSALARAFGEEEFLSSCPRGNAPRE
#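 PathHunter enzyme-fragment complementation, CHO-K1 GPR32 stable line; 2,500 cells/well, overnight attach; cpd 90 min 37 °C 5% CO2; detection reagent 1 h RT; chemiluminescence. DMSO = EC0.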
# HTT-AS promoter: activates huntingtin-antisense promoter activity. HEK293 HTT-AS promoter firefly luciferase reporter, 24 h; response scale: percent change from vehicle, -100% = no light. Potency, µM (series often up to 57.5 µM), without a hit: at the top dose activity change, positive = activation, most hits filed as activators. 0.24% of 48,000 active. AID 1508624; note: potency is the fitted concentration of half-maximal effect; nearly all actives have a fitted effect of over 55% in size
#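 HEK293 Fluc reporter, 2,500 cells/well, 24 h pre-culture; cpds up to 57.5 uM final, 24 h 37 degrees C; Dual-Glo, 10 min RT; normalized vehicle = 0%, zero RLU = -100%.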
# FH mod: Identification of activators of human fumarate hydratase by quantitative high-throughput screening; Potency, µM (highest dose often 79.9 µM), inactives show top-dose activity change, negative = inhibition, actives largely listed as inhibitors; Fumarate hydratase, mitochondrial (Homo sapiens), P07954; AID 1347055, 2019; 0.22% of 54,000 active; FH coupled MDH/diaphorase resazurin fluorescence, 15 min; note: potency is the fitted concentration of half-maximal effect; % is set by controls: 0 for no effect and ±100 for the full control effect; the screen sought activators but most active calls are inhibition curves; nearly all actives have a fitted effect of over 45% in size
# NTMT1 inhibitor: NTMT1 methyltransferase inhibition; 2.5% of 59,000 active; NTMT1 MTase-Glo SAH luminescence, purified enzyme; Potency, µM (top dose mostly 114 µM), inactives show at the top dose activity change, negative = inhibition, most hits filed as inhibitors;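 note: potency is the fitted concentration of half-maximal effect; plate controls were DMSO vehicle for no effect and no enzyme for full effect; nearly all actives have a fitted effect of over 65% in size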
# HTT prom inh: inhibits huntingtin promoter activity; AID 1508623; Potency, µM (highest dose often 57.5 µM), inactives show at the top dose activity change, negative = inhibition, usual class: inhibitors; HEK293 HTT promoter firefly luciferase reporter, 24 h; 0.93% of 48,000 active; note: potency is the fitted concentration of half-maximal effect; nearly all actives have a fitted effect of over 50% in size
#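 HEK293 luciferase promoter-reporter cells (2,500/well) plated 24 h, then compounds added at up to 57.5 uM final for 24 h at 37 °C. Firefly luminescence by Dual-Glo, normalized to vehicle (0%) and zero RLU (-100%).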
# * marks the source's active call; other numbers are inactive results; ? = inconclusive; · = no result shown; ! = repeats disagree; [ ] = dose if it differs, or a comment. Unless noted, calls come from the whole dose curve; as a rule, active = well fitted curve in the direction sought with a large enough effect; inconclusive = small, poorly fitted or top-dose-only effect, or another doubt; inactive = no such curve, though single readings can be large; an effect the other way counts as inactive or inconclusive.
SMILES,GPR32 ag,HTT-AS promoter,FH mod,NTMT1 inhibitor,HTT prom inh
CC(=O)c1cc(-c2ccccc2)n(CCC(=O)Nc2nc3c(C)cccc3s2)c1C,-10,-15%,5%,2%,-16%
Cn1c(NCc2ccccc2F)nc2ccccc21,14,5µM*,-8%,?,70%
CCOC(=O)c1c(C)[nH]c(C)c1S(=O)(=O)N(C)CC(=O)Nc1cccc(C(F)(F)F)c1,-18,-27%,15%,1%,?
CCn1cc2nc(SCc3cccc(C(F)(F)F)c3)n(CCc3ccccc3)c(=O)c2n1,-22,1%,32µM*,-5%,-6%
COc1ccc(C(=O)NCCn2cc(SCc3cccc(F)c3)c3ccccc32)cc1OC,36,-58%,?,-12%,25µM*
COc1cccc(CNC(=O)CSC2=Nc3ccccc3N=C(c3ccc(F)cc3)C2)c1,-16,-37%,-3%,3%,-30%
CCOc1ccccc1NC(=O)CSc1nc2cc(OC)c(OC)cc2c2nc(CCn3c(C)nc4ccccc43)nn12,2,-8%,0%,2%,?
Cn1cc(-c2cnn3c(N)c(Br)c([C@@H]4CCCNC4)nc23)cn1,·,·,0%,35µM*!,·
CCOc1ccc(NC(=O)CSc2oc(-c3ccco3)nc2S(=O)(=O)c2ccc(Cl)cc2)cc1,-19,-30%,-16%,79µM*,?
CC#C[C@@H](CC(=O)O)c1ccc(OCc2ccc(CN3CCC4(C=Cc5ccccc54)CC3)s2)cc1,·,·,-10%,-2%[57.5 µM],·
NC(=O)c1cccc2cn(-c3ccc([C@@H]4CCCNC4)cc3)nc12,·,-1%,0%,32µM*!,12%
CCOc1ccc(C(=O)Nc2ccc3nc(SCc4ccccc4)sc3c2)cc1,63*,-18%,2%,11%,-20%
Cc1cc(Br)cc(C)c1NC(=O)c1cnc2ccccn2c1=O,-14,28µM*,-5%,7%,36%
C[N+](C)(C)CC[N+]1(C)Cc2c(Cl)c(Cl)c(Cl)c(Cl)c2C1,?,0%,-8%[53.3 µM],7.9µM*,11%
CC(NC(=O)c1cc2sccc2n1Cc1ccc(F)cc1)c1ccccc1 (centres undefined),100*,-21%,-3%,12%,-14%
COc1cccc(CC(=O)Nc2ccc(-c3nc4ccccc4s3)cc2)c1,?,?,-14%,-6%,36%
Cc1ccc(CN(C(=O)c2ccccc2F)c2ccccn2)o1,-4,9%,-18%,?,-1%
CC(=O)Nc1sc2c(c1-c1csc3ccccc13)CCNC2,·,·,·,-16%,·
O=C(NOCCO)c1ccc2cncn2c1Nc1ccc(I)cc1F,·,·,3%,-10%,·
NC(N)=Nc1nc(CSCCC(N)=NS(N)(=O)=O)cs1,·,-27%,-4%[53.3 µM],6%[57.5 µM],19%
Cn1nnnc1SCCNCc1cc(Br)ccc1OCc1ccccc1Cl,75*,-52%,?,15%,28µM*
CCC(C)Nc1ncnc2c1cnn2-c1ccc(F)cc1 (centres undefined),65*,?,19%,-15%,39%
O=C(Nc1ccc(C(=O)N2CCN(c3ccc(F)cc3)CC2)cc1)c1nsc2ccccc12,-19,?,-19%,6%,?
Cc1c(NS(C)(=O)=O)cccc1-c1nc2ccccc2s1,20,-26%,3%,6%,?
CCN(C(=O)c1cc(S(=O)(=O)N2CCc3ccccc32)cn1C)c1cccc(C)c1,-26,-32%,-32%,89µM*,?
CC1CCN(S(=O)(=O)c2ccc3c(c2)N(CC(=O)Nc2ccc(F)c(Cl)c2)C(=O)CO3)CC1,-21,-25%,-17%,4%,?
Cc1cccn2c(=O)cc(CSc3nnc(NC(=O)COc4ccccc4)s3)nc12,1,-7%,-29%,40µM*,-8%
COc1ccccc1N1CCN(C(CNC(=O)C(=O)NCCc2ccccc2)c2cccnc2)CC1 (centres undefined),36,-57%,-4%,1%,7.1µM*
COc1ccc(-c2nc(SCC(=O)NC(C)CCc3ccccc3)n[nH]2)cc1 (centres undefined),17,-53%,-1%,?,?
